Target: T1, v3.1_PPR16 (Artificial Sequence)
T1 chain: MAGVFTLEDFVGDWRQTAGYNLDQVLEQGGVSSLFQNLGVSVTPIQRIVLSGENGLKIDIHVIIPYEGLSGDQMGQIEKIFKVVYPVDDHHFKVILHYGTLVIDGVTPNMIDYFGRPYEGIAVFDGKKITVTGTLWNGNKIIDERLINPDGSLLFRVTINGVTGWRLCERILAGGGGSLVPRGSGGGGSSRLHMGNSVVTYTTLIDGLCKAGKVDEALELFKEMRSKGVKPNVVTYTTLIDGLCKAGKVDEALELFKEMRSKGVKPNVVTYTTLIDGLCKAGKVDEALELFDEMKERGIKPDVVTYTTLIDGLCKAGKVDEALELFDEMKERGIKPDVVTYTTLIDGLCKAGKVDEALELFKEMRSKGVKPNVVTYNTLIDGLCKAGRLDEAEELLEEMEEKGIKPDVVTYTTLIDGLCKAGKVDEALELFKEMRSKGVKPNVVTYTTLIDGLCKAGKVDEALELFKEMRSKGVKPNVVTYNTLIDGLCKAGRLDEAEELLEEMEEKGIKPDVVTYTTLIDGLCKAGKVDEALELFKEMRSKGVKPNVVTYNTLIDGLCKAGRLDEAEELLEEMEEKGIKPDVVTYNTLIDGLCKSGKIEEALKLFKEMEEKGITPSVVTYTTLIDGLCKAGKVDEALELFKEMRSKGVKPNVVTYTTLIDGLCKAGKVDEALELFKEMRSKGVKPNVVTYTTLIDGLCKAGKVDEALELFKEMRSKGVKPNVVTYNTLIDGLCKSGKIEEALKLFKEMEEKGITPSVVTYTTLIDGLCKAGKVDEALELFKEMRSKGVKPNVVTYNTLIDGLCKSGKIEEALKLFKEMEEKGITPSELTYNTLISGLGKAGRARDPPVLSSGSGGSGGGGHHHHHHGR
Assay: RPB-ELISA
Conditions: tags: N-terminal luciferase, C-terminal 6xHis; label: 5'-biotin; ssRNA
Protocol: RNA probes consisting of a designed 30-base sequence containing 18 bases of the target sequence and modified by biotinylation at the 5′ end (RNA_1, RNA_2, RNA_3, RNA_4, and RNA_5, SEQ ID NOS: 61 to 65) were synthesized (Grainer). To a streptavidin-coated plate (Thermo fisher), the 5′-end biotinylated RNA probes were added, reaction was allowed at room temperature for 30 minutes, and the plate was washed with a lysis buffer (20 mM Tris-HCl, pH 7.6, 150 mM NaCl, 5 mM MgCl₂, 0.5% NP-40, 1 mM DTT, 0.1% BSA). For background measurement, wells to which RNA was not added, but 100 μL of the lysis buffer, 1 μL of 100 mM DTT, and 1 μL of 40 unit/4 RNase inhibitor (Takara, 2313A) were added were also prepared. Then, 200 μL of a blocking buffer (20 mM Tris-HCl, pH 7.6, 150 mM NaCl, 5 mM MgCl₂, 0.5% NP-40, 1 mM DTT, 1% BSA) was added, and the plate surface was blocked at room temperature for 30 minutes. Then, 100 μL of E. coli lysate containing luciferase-fused PPR protein having a luminescence level of 1.5×10⁸ LU/μL was added to each well, and the binding reaction was allowed at room temperature for 30 minutes. The well was washed 5 times with 200 μL of a washing buffer (20 mM Tris-HCl, pH 7.6, 150 mM NaCl, 5 mM MgCl₂, 0.5% NP-40, 1 mM DTT). […] The background (luminescence signal value obtained with adding the PPR protein and without adding RNA) was subtracted from the luminescences of the samples to which a solution containing each RNA and PPR protein was added, and the obtained values were used as the binding powers between the PPR protein and RNA.
By using the V3.1 motif, PPR proteins for the same 23 kinds of target sequences were similarly prepared (SEQ ID NOS: 411 to 433 for the nucleotide sequences, and SEQ ID NOS: 434 to 456 for the amino acid sequences), and bindings of all the combinations were analyzed by using RPB-ELISA. The experimental method was the same as that used in Example 3.

| Sequence | binding signal [log2 luminescence] |
| --- | --- |
| GUGGGGGUGGUAGGAAAU | 22.6 |
| GGUGGUGAGGCCCUGGGC | 20.6 |

Reference: patent publication US20220289795, “EFFICIENT METHOD FOR PREPARING PPR PROTEIN AND USE OF THE SAME” (EditForce, Inc., published 2022)
